Screening results (PubChem)
The entries come from a sample that favours hits as a whole.
Dicer inh – blocks human Dicer maturation of pre-miR-21. Q9UPY3. z-score at 25 µM. AID 1347074. 47,000 tested, 6% active. cat-ELCCA pre-miR-21 Dicer processing, chemiluminescence; active compounds read high; in the data active = z-score above about 3, passing the limit was not always enough;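 note: plate controls were vehicle for no effect and no enzyme for full effect; higher signal means more uncleaved substrate so more Dicer inhibition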
An asterisk follows results filed as active.

SMILES | Dicer inh
Cc1ccc(C2CC(=O)C3=C(C2)Nc2ccccc2N(C(=O)C2CC2)C3c2ccco2)cc1 (centres undefined) | 0.97
CSC1=N/C(=C\c2ccccc2Cl)C(=O)N1Cc1ccc(Cl)cc1 | -1.1
CC1=C(C(=O)OC(C)C)C(c2cccc3ccccc23)C2=C(CCCC2=O)N1 (centres undefined) | 2.8
CN(C)/C=C(\C#N)C(=O)NC1CCCCC1 | 27
O=C(NNc1ncccc1-n1cccc1)Nc1ccc(Cl)cc1 | 0.61
O=S(=O)(c1ccc(-c2ccccc2)cc1)N1CCSC1c1ccccc1 (centres undefined) | 3.8*
CCOc1c(Br)cc(Br)cc1/C=C1/SC(=S)NC1=O | 7.9
Cn1c(=O)c2c(nc(NCCCO)n2Cc2ccccc2F)n(C)c1=O | 0.32
COC(=O)c1scc(S(=O)(=O)Cc2cccs2)c1N/N=C(\C#N)S(=O)(=O)c1ccc(Cl)cc1 | 5.6*
Cc1ccc2oc(C(F)(F)F)cc(=O)c2c1 | 3.5*
O=C(COc1ccc2ccccc2c1)NS(=O)(=O)c1ccccc1 | 0.35
CCN1C(=O)C(O)(CC(=O)c2c(C)cc(C)cc2C)c2ccccc21 (centres undefined) | 3.5*
CN1C(=O)c2cccc3c(S(=O)(=O)NCCCCCC(=O)O)ccc1c23 | -1.6
O=C(Nc1ccccc1)Oc1cccc(N2CCOCC2)c1 | 3.3*
Cc1oc(-c2ccccc2)cc1C(=O)Nc1cccc([N+](=O)[O-])c1 | 2.3
CN(C)c1nc(NC(C)(C)C)nc(Oc2ccc(=O)[nH]n2)n1 | 9.9
O=c1nc(-c2ccc(Cl)cc2)nc(-c2ccc(Cl)cc2)[nH]1 | 2.9
O=C(CSc1nc2ccccc2s1)Nc1nccs1 | 0.82
CC(C)(C)C(=O)CSC1=NNC(c2ccccn2)S1 (centres undefined) | -2
COc1ccc(C2C(C(=O)OC3CCCCC3)=C(C)NC3=C2C(=O)CCC3)cc1 (centres undefined) | 0.6
O=C(c1nc2nc(-c3ccc(Cl)cc3)cc(C(F)(F)F)n2n1)N1CCOCC1 | 2.8
C=C1SC(=Nc2cccc(OC)c2)N(C(=O)c2ccc([N+](=O)[O-])cc2)C1(C)C | -1.1
C/C(=N\OC(=O)c1ccc(C(F)(F)F)cc1)c1ccn(S(=O)(=O)c2ccccc2)c1 | -0.23
Cc1nn(-c2ccccc2)nc1CNS(=O)(=O)CS(C)(=O)=O | -0.54
C#CCOC(=O)NC(=O)c1c(-c2c(Cl)cccc2Cl)noc1C | 3.2*
SMILES | Dicer inh
O=C(CN1C2=NCCCN2c2ccccc21)c1ccc(Br)cc1 | 4*
CCc1ccc(C2C3=C(CCCC3=O)NC3=C2C(=O)c2ccccc23)cc1 (centres undefined) | 1.9
O=C(O)CC1(CC(=O)O)CCCC1 | -0.03
O=C(OCc1ccc(Cl)cc1)c1cnc(NNC(=O)C(F)(F)F)nc1C(F)(F)F | 3.4*
CNC(=S)NNS(=O)(=O)c1ccc(Cl)cc1 | -3.3
O=S(=O)(c1cccs1)N1CCC(C(c2ccccc2)c2ccccc2)CC1 | -1.7
Nc1nc(SCC(=O)NCCCO)nc2sc3c(c12)CCCC3 | 0.12
CCOC(=O)CSc1sc(C(=O)OCC)c(-c2ccc(Cl)cc2)c1C#N | -2
Cc1ccc(Cl)cc1N1C(=O)c2ccncc2C1=O | 3.4*
COc1cccc(C(=O)/C=c2\[nH]c(=O)/c(=C\c3ccccc3)s2)c1 | 0.93
CCOC(=O)c1sc(SC(C)C)c(C#N)c1-c1ccc(Cl)cc1 | 5*
CN1N=C2c3ccccc3CCC2C1c1ccc(F)cc1 (centres undefined) | 0.59
N#CC1=C(C(N)=O)N=C(c2ccccc2)C(c2ccccc2)N1 (centres undefined) | 0.55
O=C1CSC(=O)N1Cc1ccc(CN2C(=O)CSC2=O)cc1 | -0.17
CC(C)n1c(SCc2ccccc2F)nc2c1c(=O)n(C)c(=O)n2C | -0.32
CCn1cc(CN(C)C(=O)c2cnn3c(C(F)F)cc(-c4ccccc4)nc23)c(C)n1 | 0.98
OCc1ccccc1CN1CCCCC1 | 0.76
CSc1ccc(C2C(C(=O)OCC3CCCO3)=C(C)NC3=C2C(=O)CCC3)cc1 (centres undefined) | -5
Cc1c(C)c(C)c(C(=O)c2ccc(Cl)cc2)c(C)c1C | 0.14
Cn1c(=O)[nH]c(=O)c2c1nc(NCCc1ccccc1)n2CCO | 0.28
COc1ccc(-n2[nH]c3[nH]c(-c4ccccc4)cc(=O)c3c2=O)cc1 | -1.6
Cc1ccc2[nH]c3c(N4CCCCC4)ncnc3c2c1 | 2.9
CCc1c(O)c(-c2ccccc2)c(=O)n(-c2ccccc2)c1-c1ccccc1 | 0.18
Cc1ccc2oc(-c3ccc(N)cc3O)nc2c1 | 0.56
Cc1cc(/C(N)=N/OC(=O)c2ccc(OC(F)(F)F)cc2)c(-c2ccccc2)o1 | -0.21
SMILES | Dicer inh
COc1ccc(-c2noc(Cc3ccc(C)cc3)n2)cc1 | -0.28
COc1cc(CNc2nc3c(C)cc(C)cc3s2)ccc1O | 3.1*
O=C(O)/C=C/C(=O)Nc1ccc(C(=O)O)c(O)c1 | 4.7*
Cc1cc(NC(=O)CSCC(=O)O)n(C)n1 | 0.36
Cc1cccc(OCc2nn3c(-c4ccccc4Cl)nnc3s2)c1 | -1.7
CC(C)c1ccc(N2C(=O)/C(=C/N(C)C)SC2=S)cc1 | 0.36
